A selection follows.
aSyn 5UTR act: Activators via SNCA 5'UTR binding, MLPCN. activity score, % (tested at 7.5 µM), hits read low. 300,000 tested, 7.1% active. alpha-synuclein 5'UTR reporter, activators screen. AID 1814; in the data active = activity score below about -60%
The depositor's hits bear a star.

SMILES	aSyn 5UTR act
O=C(O)c1ccc(N/N=C/c2cccc(C(F)(F)F)c2)cc1	-99*
O=C(NCc1ccccc1)c1cccc(COc2ccccc2Cl)c1	-87*
COc1ccccc1CCC(=O)Nc1ncc(C)s1	-83*
COc1ccc(/C=C/C(=O)Nc2cc(C(F)(F)F)ccc2Cl)cc1	-62*
CC(C)c1cc(C(=O)NCCc2ccccc2)no1	-201*
Cc1ccc(NC(=O)C2CC3CCC2C3)c(Br)c1 (configuration not stated)	-110*
N#Cc1c(-c2ccccc2)ccnc1Oc1ccccc1	-75*
Oc1ccccc1Nc1ncnc2c1oc1ccccc12	-88*
CC1=NN(C(N)=S)C(=O)C1N=Nc1ccc(F)cc1 (configuration not stated)	-89*
Cc1cc(NC(=O)C2COc3ccccc3O2)no1 (configuration not stated)	-115*
Fc1cccc(Cn2ccc(-c3ccc4c(c3)OCO4)n2)c1	-97*
CCNC(=O)NC(=O)COC(=O)c1ccccc1SCC(=O)NC(=O)NCC	-122*
Cc1cccc(N2CCN(C(=O)c3ccc(CS(=O)(=O)c4ccccc4C)o3)CC2C)c1 (configuration not stated)	97
O=C(Nc1nccs1)c1ccccc1N=Cc1ccccc1	-84*
Cc1occc1-c1nnc(SCC(=O)Nc2nc(C(C)(C)C)cs2)o1	-111*
Cn1c(=O)c(C(=O)NCC2CCCO2)c(O)c2ccccc21 (configuration not stated)	-67*
COc1ccc2nc(/N=C(\N)NC(=O)C(C)(C)C)nc(C)c2c1	-85*
CC(=O)Nc1nc(-c2ccc3c(c2)OCO3)cs1	-130*
Cc1cc(O)c(-c2cc(C(=O)Nc3cccnc3)[nH]n2)cc1C	-188*
Cc1ccc(NC(=O)c2cccnc2)cc1C	-104*
CC(=O)c1ccc(-c2ccc(C(=O)N3CCN(c4ccc(F)cc4)CC3)o2)cc1	-73*
c1ccc(Cc2cc(-c3ccccc3)on2)cc1	-130*
O=C(Nc1nnc(C(F)(F)F)s1)c1ccc(Br)s1	-75*
CC1CCN(C(=O)Nc2ccc3nsnc3c2)CC1	-126*
S=C(NCC1CCCO1)Nc1ccc(Cl)cc1Cl (configuration not stated)	-87*
SMILES	aSyn 5UTR act
COCc1nnc(NC(=O)c2sc3ccccc3c2Cl)s1	-102*
N=C1C(c2nc3ccccc3s2)=C(O)CN1c1ccccc1	-120*
Nc1nccc(/C=C/c2c(F)cccc2Cl)n1	-103*
O=C(CSc1ncnc2c(-c3ccc(Cl)cc3)nsc12)c1ccccc1	-98*
CCCc1nc(Nc2nc3ccccc3o2)nc(C)c1C(=O)OCC	-80*
Cc1[nH]n(-c2ccc([N+](=O)[O-])cc2)c(=O)c1C=NCC1CCCO1 (configuration not stated)	-88*
O=C(CNC(=S)NC(=O)C1CCCCC1)c1ccccc1	-126*
Cc1nc2cc(-c3ccccc3)nn2c(C)c1CCC(=O)N1CCN(c2ccccc2)CC1	57
CN(C)c1ccc(NC(=O)CCCc2ccccc2)cc1	-120*
O=[N+]([O-])c1ccc(N2CCN(c3ccccc3)CC2)nc1	-76*
Cc1cccc(NC(=O)Cn2c(/C=C/c3ccccc3)nc3ccccc32)c1	-123*
COc1ccc(-c2ccc(SCC(=O)Nc3cccc(C(C)=O)c3)nn2)cc1OC	-82*
O=C(COC(=O)c1cccc([N+](=O)[O-])c1)c1ccc(OCc2ccccc2)cc1	-75*
CCC1=Nc2cc(C(=O)NCc3ccco3)ccc2Sc2ccc(C)cc21	104
COc1cc(N/N=C(\C)c2ccc(N)cc2)nc(-c2ccccc2)n1	-62*
Cc1ccc(S(=O)(=O)[N-]c2nc3ccccc3nc2-n2cc[n+](Cc3ccccc3)c2)cc1	-97*
CSc1ccccc1NC(=O)c1cnc2scc(C)n2c1=O	-108*
Cc1ccc(C)c(NS(=O)(=O)c2ccc(-c3cnc(C4CC4)o3)cc2)c1	93
O=C(Nc1ccccc1)N(CCCN1CCOCC1)Cc1ccccc1F	-84*
Cc1ccc2oc(/N=C(\N)NC(=O)C(C)(C)C)nc2c1	96
Cn1ncc([N+](=O)[O-])c1C(=O)Nc1ccc(-c2nc3ccccc3o2)cc1	-130*
COc1ccc2c(c1)CCc1c(C(=O)N3CCCCCC3)noc1-2	-64*
COC(=O)c1sc(NC(=O)c2ccco2)nc1C	-69*
O=C(Nc1ccccn1)C1COc2ccccc2O1 (configuration not stated)	-177*
COCCCNc1nnc(Cc2ccc(Cl)cc2)c(=O)[nH]1	66
SMILES	aSyn 5UTR act
CNc1sc(C(=O)c2ccccc2F)c(N)c1-c1nc2ccccc2s1	-84*
OCCNc1c2ccccc2nc2ccccc12	-167*
Cc1ccc(NC(=O)C2COc3ccccc3O2)cc1C (configuration not stated)	-171*
CC(=O)Nc1nonc1NC(=O)c1ccc(C(C)(C)C)cc1	-153*
O=C(O)c1ccccc1C(=O)Nc1ccc(Oc2cccc3ccccc23)cc1	94
CCN1CCN(Cc2ccc(NC(=O)Nc3ccc(OC)cc3)cc2)CC1	-74*
Cc1cnc(NC(=O)CC(C)c2ccccc2)s1 (configuration not stated)	-196*
O=C(Nc1ccc(-c2nc3cccnc3s2)cc1)C1CCCO1 (configuration not stated)	87
Cc1nc(NC(=O)c2ccccc2)sc1-c1csc(Nc2ccc(Cl)cc2Cl)n1	-84*
CC(=O)c1c(C)oc2c1C(=O)c1ccccc1C2=O	-62*
Cn1c(-c2ccc3nc(N)sc3c2)nc2cc(N)ccc21	-72*
CN(C)Cc1c(C(=O)N/N=C/c2ccccc2OCc2c(F)cccc2Cl)nnn1-c1nonc1N	-72*
O=C(c1ccc(-c2nnc(-c3ccccc3)o2)cc1)N1CCCCCC1	-68*
Cc1ccc(NC(=O)OCc2cc(-c3ccccc3)on2)cc1	-93*
O=C(CSc1ccc(Cl)cc1)Nc1cccc(-c2nc3ccccc3[nH]2)c1	-89*
CCOc1c(Cl)cc(C(=O)Nc2cccc(C(=O)O)c2)cc1Cl	-80*
Nc1c(C(=O)c2ccccc2)oc2ccc(Br)cc12	-256*
O=C(NNc1ncnc2c1cnn2-c1cccc(Cl)c1)c1ccco1	-158*
Cc1cccc(NC(=O)c2sc3nc(-c4ccccc4)cn3c2C)n1	-124*
Nc1ccc2nc(N3CCOCC3)sc2c1	-69*
Brc1ccc(C2=Nc3cccc4cccc(c34)N2)o1	-74*
CCCc1c(C(=O)N/N=C/c2ccc(OCc3ccccc3)c(OC)c2)nnn1-c1nonc1N	-148*
CC(=O)c1cccc(Nc2ccc(-c3ccccc3F)nn2)c1	-155*
C/C(=N\NC(=O)c1sccc1C)c1cccnc1	-200*
Cc1cc(Cl)ccc1OCc1cn2cccnc2n1	-124*
SMILES	aSyn 5UTR act
CC1CN(C(=O)c2ccccc2)C(=Nc2cccc(S(=O)(=O)N(C)C)c2)S1 (configuration not stated)	41
COc1cc2nc(Nc3ccc(F)cc3)nc(N)c2cc1OC	-131*
CCc1c(C)nc2ncnn2c1Nc1ccc(C(C)=O)cc1	-112*
CN(c1ccc(C(=O)Nc2cccc(O)c2)cc1)S(=O)(=O)c1ccccc1	-105*
Cc1ccc(NC(=O)C(C)OC(=O)c2n[nH]c3ccccc23)cc1 (configuration not stated)	-71*
N=C1C(c2nc3ccccc3s2)=C(O)CN1Cc1ccccc1	-342*
CC1(C)OC2OC(COC(=O)c3ccccc3)C3OC(C)(C)OC3C2O1 (configuration not stated)	-89*
CC(C)N=C1NN=C(c2cccs2)CS1	-100*
O=C(Nc1ccn(Cc2ccccc2F)n1)c1ccc(COc2cccc(Br)c2)cc1	-150*
Fc1ccc(-n2nnc(-c3cccnc3Cl)n2)cc1	-86*

Source: PubChem BioAssay (Broad Institute)
